Measured values from PubChem BioAssay (EPA / NIEHS).
Several values for one entry are separate records, joined by “and”; a condition that tells them apart may be missing. Identical values can stand only once. Records with an inconclusive call do not appear. Where a structure was tested more than once in an assay, its records may differ in their call. Activity calls are given as the source filed them. How the source made its calls, unless noted: active means hit-call score of the fitted dose curve at least 0.9, where 1 is the maximum; inconclusive means response in the unintended direction; inactive means score below 0.9.

Tests used:
[1] = read-out: Thyroid Hormone Responsive (THRSP), THRSP (gene 7069); experiment: LTEA_HepaRG_THRSP: Life Technologies and Expression Analysis (LTEA) Assay for Thyroid Hormone Responsive (THRSP) using HepaRG (AID 2283536; active means hit-call score of the fitted dose curve at least 0.9, where 1 is the maximum; inactive means score below 0.9); settings: mRNA level, 48 h; actives raise or lower the signal
In short: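 qRT-PCR read-out (Fluidigm TaqMan), housekeeping-normalized (ACTB/GAPDH/POLR2A). HepaRG, 48 h chemical exposure, 8-pt half-log series from 100 uM in 0.5% DMSO, duplicates. Bidirectional curve fit vs 0.5% DMSO baseline.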

[2] = read-out: Cellular tumor antigen p53 (Homo sapiens) (UniProt P04637); experiment: LTEA_HepaRG_TP53: Life Technologies and Expression Analysis (LTEA) Assay for Tumor Protein P53 (TP53) using HepaRG (AID 2283537; active means hit-call score of the fitted dose curve at least 0.9, where 1 is the maximum; inactive means score below 0.9); settings: mRNA level, 48 h; actives raise or lower the signal
In short: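 TP53 transcript measured by qRT-PCR, normalized to three housekeeping genes, after 48 h treatment of human HepaRG cultures with chemicals from 100 uM downward in half-log steps (0.5% DMSO vehicle, serum-free induction medium). Up- or down-regulation fitted against DMSO.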

[3] = read-out: UDP glucuronosyltransferase (UGT1A1), UGT1A1 (gene 54658); experiment: LTEA_HepaRG_UGT1A1: Life Technologies and Expression Analysis (LTEA) Assay for UDP glucuronosyltransferase (UGT1A1) using HepaRG (AID 2283538; active means hit-call score of the fitted dose curve at least 0.9, where 1 is the maximum; inactive means score below 0.9); settings: mRNA level, 48 h; actives raise or lower the signal
In short: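 Cells are plated, cultured 48 h, switched to serum-free induction medium, then dosed 48 h at eight concentrations (max 100 uM, 0.5% DMSO). RNA is isolated and UGT1A1 expression measured by qRT-PCR; changes versus DMSO are fitted in both directions.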

[4] = read-out: UDP glucuronosyltransferase (UGT1A6), UGT1A6 (gene 54578); experiment: LTEA_HepaRG_UGT1A6: Life Technologies and Expression Analysis (LTEA) Assay for UDP glucuronosyltransferase (UGT1A6) using HepaRG (AID 2283539; active means hit-call score of the fitted dose curve at least 0.9, where 1 is the maximum; inactive means score below 0.9); settings: mRNA level, 48 h; actives raise or lower the signal
In short: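 Measures mRNA change in HepaRG hepatic cells exposed 48 h to chemicals (eight-point, maximum 100 uM, 0.5% DMSO vehicle) in serum-free induction medium. Expression normalized to endogenous controls; DMSO served as negative control and baseline.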

[5] = read-out: X-box binding protein 1 (XBP1), XBP1 (gene 7494); experiment: LTEA_HepaRG_XBP1: Life Technologies and Expression Analysis (LTEA) Assay for X-box binding protein 1 (XBP1) using HepaRG (AID 2283540; active means hit-call score of the fitted dose curve at least 0.9, where 1 is the maximum; inactive means score below 0.9); settings: mRNA level, 48 h; actives raise or lower the signal
In short: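 Eight concentrations (half-log, highest 100 uM, 0.5% DMSO) tested in duplicate on HepaRG cells over 48 h in serum-free induction medium; qRT-PCR of XBP1 normalised to ACTB, GAPDH, POLR2A.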

[6] = LTEA_HepaRG_LDH_cytotoxicity: Cytotoxicity Assessment in the Life Technologies and Expression Analysis (LTEA) Assay (AID 2283563);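 on AC50: LDH activity released into spent culture medium as a marker of cell death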
In short: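 Spent-medium LDH after 48 h chemical exposure of HepaRG cells in serum-free induction medium; eight concentrations, half-log dilutions from 100 uM, duplicate wells, fitted upward relative to 0.5% DMSO.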

[7] = ATG_XTT_Cytotoxicity: Cytotoxicity Assessment in the Attagene TRANS-FACTORIAL HepG2 Assay (AID 2283584)
In short: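 24 h chemical exposure of reporter-transfected HepG2; XTT signal loss vs DMSO indicates cytotoxicity.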

[8] = TOX21_p53_BLA_p2_viability: Viability Assessment in the Tox21 HCT-116 p53 Agonism Beta-lactamase Assay, Phase 2 (AID 2283591);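 further: compound exposure lasted 16 h at 37 °C; actives lower the ATP signal meaning cytotoxicity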
In short: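 HCT116 p53-bla cells, 4000/well, dosed after 5 h plating (217-fold dilution of DMSO stocks) and incubated 16 h at 37C. Viability taken as cellular ATP by CellTiter-Glo luminescence after 30 min RT; signal loss marks cytotoxicity.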

[9] = biological target: Cellular tumor antigen p53 (Homo sapiens) (UniProt P04637); experiment: TOX21_p53_BLA_p2_ratio: Tox21 HCT-116 p53 Agonism Beta-lactamase Assay, Ratio, Phase 2 (AID 2283592)
In short: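 DMSO-normalized, positive-direction endpoint derived from the 460 nm/530 nm FRET ratio in HCT116 p53 beta-lactamase reporter cells exposed 16 h at 37C and loaded with CCF4-AM for 2 h.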

[10] = TOX21_p53_BLA_p3_viability: Viability Assessment in the Tox21 HCT-116 p53 Agonism Beta-lactamase Assay, Phase 3 (AID 2283593);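 further: cells exposed to compound for 16 h before reading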
In short: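 HCT116 cells, 4000/well, dosed 5 h after plating by pin transfer (217-fold dilution from DMSO stock) and incubated 16 h at 37C, 5% CO2. Viability read as ATP luminescence with CellTiter-Glo after 30 min at room temperature.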

[11] = biological target: Cellular tumor antigen p53 (Homo sapiens) (UniProt P04637); experiment: TOX21_p53_BLA_p3_ratio: Tox21 HCT-116 p53 Agonism Beta-lactamase Assay, Ratio, Phase 3 (AID 2283596)
In short: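 Cells were seeded at 4000/well, rested 5 h at 37C, then dosed with DMSO compound solutions (217-fold dilution) for 16 h. CCF4-AM substrate was loaded for 2 h at room temperature, and the 460/530 nm emission ratio was fitted for gain of signal versus DMSO.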

[12] = TOX21_p53_BLA_p4_viability: Viability Assessment in the Tox21 HCT-116 p53 Agonism Beta-lactamase Assay, Phase 4 (AID 2283597);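 further: hits lower the luminescence signal meaning cytotoxicity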
In short: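 In this multiplexed secondary endpoint, HCT116 cells (4000 per well, compound at 5 h, 16 h treatment) received CellTiter-Glo after the beta-lactamase read. Luminescence after 30 min RT reflects ATP, and falling signal marks cytotoxicity.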

[13] = biological target: Cellular tumor antigen p53 (Homo sapiens) (UniProt P04637); experiment: TOX21_p53_BLA_p5_ratio: Tox21 HCT-116 p53 Agonism Beta-lactamase Assay, Ratio, Phase 5 (AID 2283599)
In short: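 HCT-116 p53-bla cells (4000/well) plated 5 h, dosed with compound (217-fold DMSO dilution) for 16 h at 37 C; CCF4-AM substrate 2 h at room temperature. Activity is the 460/530 nm emission ratio (405 nm excitation), fitted in gain-of-signal direction versus DMSO.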

[14] = TOX21_p53_BLA_p5_viability: Viability Assessment in the Tox21 HCT-116 p53 Agonism Beta-lactamase Assay, Phase 5 (AID 2283600)
In short: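 Here cell health was gauged by ATP levels in wells holding 4000 cells, each treated 16 h with DMSO-delivered compounds at 217-fold dilution; reduced luminescence marked toxicity.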

[15] = biological target: Cellular tumor antigen p53 (Homo sapiens) (UniProt P04637); experiment: TOX21_p53_BLA_p4_ratio: Tox21 HCT-116 p53 Agonism Beta-lactamase Assay, Ratio, Phase 4 (AID 2283601)
In short: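 HCT-116 p53 beta-lactamase reporter cells (4000/well) preincubated 5 h, then compound (217-fold dilution of DMSO stock) for 16 h at 37C. CCF4-AM substrate added 2 h at room temperature; 460/530 nm emission ratio fitted upward versus DMSO.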

[16] = Tanguay_ZF_120hpf_MORT_legacy: (Legacy) Oregon State University Tanguay Lab 120 Hour Post-fertilization zebrafish Assay for Mortality (AID 2283633);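 on AC50: fitted as increase in binary mortality versus DMSO negative control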
In short: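 Single dechorionated Tropical 5D embryos were held with test chemical (0.64% DMSO final) from 6 to 120 hpf at 28C under foil. Deaths at 24 or 120 hpf were recorded as binary calls, analysed for increase over DMSO controls.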

[17] = Tanguay_ZF_120hpf_YSE_legacy: (Legacy) Oregon State University Tanguay Lab 120 Hour Post-fertilization zebrafish Assay for Yolk Sac Edema (AID 2283634);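 on AC50: actives raise the incidence of yolk sac edema above the DMSO baseline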
In short: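 Single dechorionated embryos were held in sealed plates at 28C with test chemical (0.64% DMSO final) from 6 hpf until 120 hpf. Edema of the yolk sac was then recorded as a binary endpoint; non-mortality endpoints were skipped for dead embryos.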

[18] = Tanguay_ZF_120hpf_AXIS_legacy: (Legacy) Oregon State University Tanguay Lab 120 Hour Post-fertilization zebrafish Assay for Body Axis Malformation (AID 2283635);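 on AC50: potency for an increased fraction of larvae scored with body axis malformation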
In short: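 Each dechorionated embryo was exposed alone from 6 hpf, with DMSO at 0.64% (vol/vol) and trimethyltin chloride 5 uM as positive control. Axis malformation was recorded at 120 hpf unless the embryo had died.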

[19] = Tanguay_ZF_120hpf_EYE_legacy: (Legacy) Oregon State University Tanguay Lab 120 Hour Post-fertilization zebrafish Assay for Eye Malformation (AID 2283636);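 further: binary presence or absence of eye malformation scored by brightfield in 120 hpf larvae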
In short: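 5D wild-type embryos, pronase-dechorionated at 4 hpf; static exposure 6–120 hpf, 28C, dark; DMSO 0.64% final; 5uM trimethyltin chloride positive control. Binary eye-defect scoring at 120 hpf; dead embryos not scored.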

[20] = Tanguay_ZF_120hpf_SNOU_legacy: (Legacy) Oregon State University Tanguay Lab 120 Hour Post-fertilization zebrafish Assay for Snout Malformation (AID 2283637)
In short: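 Binary brightfield scoring of snout malformation at 120 hpf. Dechorionated 5D wild-type embryos, one per well, static exposure from 6 hpf at 28C, sealed and dark; final DMSO 0.64% (vol/vol), DMSO as baseline; 5uM trimethyltin chloride positive control.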

Measured: AC50

Cellular tumor antigen p53 (Homo sapiens), sequence (P04637 whole entry, looked up): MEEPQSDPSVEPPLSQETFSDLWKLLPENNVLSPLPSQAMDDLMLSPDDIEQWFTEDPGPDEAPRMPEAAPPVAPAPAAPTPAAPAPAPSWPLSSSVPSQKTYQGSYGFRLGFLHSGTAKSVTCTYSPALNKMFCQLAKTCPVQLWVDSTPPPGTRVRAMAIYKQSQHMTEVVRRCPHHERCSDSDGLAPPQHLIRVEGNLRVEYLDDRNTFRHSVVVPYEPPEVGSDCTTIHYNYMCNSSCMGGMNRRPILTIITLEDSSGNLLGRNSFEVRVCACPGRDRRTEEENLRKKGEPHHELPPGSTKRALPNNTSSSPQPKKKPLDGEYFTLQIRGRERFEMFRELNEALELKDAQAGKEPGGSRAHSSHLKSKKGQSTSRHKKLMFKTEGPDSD

CCOP(=O)(NC(C)C)Oc1ccc(SC)c(C)c1 (stereo unspecified)
inactive: [1] | [2] | [4] | [5] | [6] | [7] | [8] | [9] | [10] | [11] | [12] | [13] | [14] | [15] | [16]
active: [3] 50 µM | [17] 24.8 µM | [18] 22.1 µM | [19] 14.6 µM | [20] 20.9 µM

CCC(CC)Nc1c([N+](=O)[O-])cc(C)c(C)c1[N+](=O)[O-]
active: [1] 36.7 µM | [3] 28.2 µM
inactive: [2] | [4] | [5] | [6] | [7] | [8] | [9] | [10] | [11] | [12] | [13] | [14] | [15] | [16] | [17] | [18] | [19] | [20]

S=C1NCCN1
inactive: [1] | [2] | [3] | [4] | [5] | [6] | [8] | [9] | [10] | [11] | [12] | [13] | [14] | [15] | [17] | [18] | [19] | [20]

CCCOCC(=Nc1ccc(Cl)cc1C(F)(F)F)n1ccnc1
inactive: [5] | [7] | [16] | [17] | [18] | [20]
active: [1] 19.1 µM | [2] 86.9 µM | [3] 3.03 µM | [4] 69 µM | [6] 78.9 µM | [8] 23.7 µM | [9] 39.9 µM | [10] 35.4 µM | [11] 68.1 µM | [12] 24.9 µM | [13] 48.5 µM | [14] 31.2 µM | [15] 46.2 µM

CSC1=N[C@@](C)(c2ccccc2)C(=O)N1Nc1ccccc1
inactive: [5] | [8] | [9] | [10] | [11] | [12] | [13] | [14] | [15] | [18] | [19] | [20]
active: [1] 71.4 µM | [2] 28.4 µM | [3] 32.1 µM | [4] 33.2 µM | [6] 32.4 µM | [16] 12.6 µM | [17] 3.52 µM

CC(C)=CC1C(C(=O)OCN2C(=O)C3=C(CCCC3)C2=O)C1(C)C (stereo unspecified)
inactive: [1] | [2] | [3] | [4] | [5] | [6] | [8] | [9] | [10] | [11] | [12] | [13] | [14] | [15] | [16] | [17] | [18] | [19] | [20]
active: [12] 46.1 µM

CCOC(=O)CC(SP(=O)(OC)OC)C(=O)OCC (stereo unspecified)
active: [18] 16.5 µM | [19] 12.1 µM
inactive: [1] | [2] | [3] | [4] | [5] | [6] | [8] | [9] | [10] | [11] | [12] | [13] | [14] | [15] | [16] | [17] | [20]

N#CSCSC#N
inactive: [2] | [3] | [4] | [5] | [17] | [18] | [19] | [20]
active: [1] 50 µM | [6] 75.7 µM | [8] 54.8 µM and 70.4 µM | [9] 19 µM and 15.5 µM | [10] 60.7 µM and 78.2 µM | [11] 14.9 µM and 8.68 µM | [12] 51.1 µM and 61.9 µM | [13] 18.8 µM and 15.9 µM | [14] 66.3 µM and 68.4 µM | [15] 36.5 µM and 18.1 µM | [16] 34.6 µM

C#CCC1=C(C)C(OC(=O)C2C(C=C(C)C)C2(C)C)CC1=O (stereo unspecified)
active: [1] 88.9 µM | [8] 45.8 µM | [9] 86.7 µM
inactive: [2] | [3] | [4] | [5] | [6] | [7] | [10] | [11] | [12] | [13] | [14] | [15] | [16] | [17] | [19] | [20]

CC1(C(=O)Nc2ccc(O)c(Cl)c2Cl)CCCCC1
inactive: [1] | [2] | [3] | [4] | [5] | [6] | [8] | [9] | [10] | [11] | [12] | [13] | [14] | [15] | [16] | [17] | [18] | [19] | [20]

CC(=NC#N)N(C)Cc1ccc(Cl)nc1
active: [3] 50 µM
inactive: [1] | [2] | [4] | [5] | [6] | [8] | [9] | [10] | [11] | [12] | [13] | [14] | [15] | [16] | [17] | [18] | [19] | [20]
